Laboratory results from PubChem BioAssay AID1159580 (chemical genetic matrix, 2015).
Among all 5,500 compounds or so, about 2,000 (36%) were called active. Another 18% or so got no clear call; they are omitted. Cut-off read from the data, not from the text of the source: active = normalized growth mostly below about 0.91 (no sharp cut-off); inconclusive = no clear call, values can overlap the other calls; inactive = mostly above about 0.92. The list shows a part of the results.

Assay: chemical genetic growth profiling, strain panel (AID 1159580);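 note: tested at 20 µM; growth read once vehicle control cultures reached saturation at 30 °C; 1 = growth at the plate median or of vehicle wells; lower values mean less growth of the strain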
Settings: S. cerevisiae deletion strains, growth OD

Measured: normalized growth

CC(=O)O[C@H]1C[C@@H]2CC[C@@H]3[C@H](CC[C@@]4(C)[C@H]3C[C@H]([N+]3(C)CCCCC3)[C@@H]4OC(C)=O)[C@@]2(C)C[C@@H]1[N+]1(C)CCCCC1
inactive: locus YAL040C, strain CLN3, active compounds read low 0.985 | locus YCL061C, strain MRC1 (second series), active compounds read low 0.988 | locus YDR150W, strain NUM1, active compounds read low 0.998 | locus YDR363W, strain ESC2, active compounds read low 0.989 | locus YER002W, strain NOP16, active compounds read low 1 | locus YGR078C, strain PAC10, active compounds read low 0.996 | locus YNL128W, strain TEP1, active compounds read low 1 | locus YNL175C, strain NOP13, active compounds read low 1.03 | locus YNL197C, strain WHI3, active compounds read low 0.998 | locus YNL224C, strain SQS1, active compounds read low 0.984 | locus YNL322C, strain KRE1, active compounds read low 1.01 | locus YOR083W, strain WHI5 (second series), active compounds read low 0.959 | locus YPL055C, strain LGE1, active compounds read low 0.98 | locus YPL241C, strain CIN2, active compounds read low 0.987
